Test in all cases: NCI-60 one-dose screen, 48 h (100 = growth as untreated, 0 = no growth, -100 = all killed)
Details in all cases: 10 µM

In assay [1] the test system is NCI-H23 lung.
Assay [2] deals with NCI-H226 lung.
In assay [3] the test system is NCI-H322M lung.
The test system of assay [4] is HOP-62 NSCLC.
The test system of assay [5] is NCI-H460 lung.
The test system of assay [6] is HOP-92 NSCLC.
In assay [7] the test system is NCI-H522 lung.
Assay [8] relates to A549/ATCC NSCLC.
Assay [9] has as its system 786-0 renal.
In assay [10] the test system is COLO 205 colon.
Assay [11] relates to DU-145 prostate.
Assay [12] deals with K-562 leukemia.
The test system of assay [13] is MDA-MB-231 breast.
Assay [14] concerns RXF 393 renal.
In assay [15] the test system is SF-268 CNS.
Assay [16] has as its system SF-295 CNS.
Assay [17] relates to SF-539 CNS.
Assay [18] concerns UACC-257 melanoma.
Assay [19] relates to M14 melanoma.

About 83,000 compounds went through this panel and 20% of them were active in at least one assay; those are over-represented in the sample as a whole.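 Plates (96-well) were seeded with cells, treated with compound at one concentration, and incubated for 48 hours before percent growth was determined.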 Values without a mark were called inactive. Active and inactive are the calls of the source. The calls were made as follows: active = growth percent below 10; inactive = the rest.

Take `COc1ccc(-c2ccccc2)cc1C(=O)c1ccc(-c2ccccc2)cc1`: the growth is 73.6% in [1]; 88.2% in [2]; 75.5% in assay [3]; 70.4% in assay [4]; 88.9% in assay [5]; 88.4% in assay [6]. For the same compound, the growth in assay [7] was 42.7%; in assay [8], 63.7%; in assay [9], 77.4%; in assay [10] it was 82.5%; in [11] it was 94%; in [12] it was 20.8%. Besides, the growth is 96.8% in [13]; 85.7% in assay [14]; 88.5% in assay [15]; 53.4% in assay [16]; 88.4% in [17]; 106% in [18]. Moreover, in [19], the growth is 52%.

Turning to `CCOC(=O)c1cc2c(n1Cc1cccc(OC)c1)-c1oncc1CC2`, the growth is 48.9% in [1]; 50% in assay [2]; -0.987% (active) in assay [3]; 37.8% in assay [4]; 10% in assay [5]; 30.5% in assay [6]. The growth in [7] was 13.7%; in assay [8], 42.6%; in [9], 36.5%; in assay [10], 9.01% (active); in assay [11], 48.4%; in [12], 18.5%. Moreover, the growth was 52.7% in assay [13]; 11.2% in [14]; 44.8% in assay [15]; 3.54% (active) in assay [16]; 15.8% in assay [17]; 43.6% in [18]. In [19], the growth is 16.8%.

In the case of `O=C(O)c1ccccc1C(=O)c1cccc2c(F)cccc12`, the growth was 102% in [1]; 97.4% in [2]; 108% in assay [3]; 105% in assay [4]; 115% in [5]; 83% in [6]. Moreover, the growth in [7] is 103%; in [8], 96.9%; in [9], 104%; in [10], 102%; in assay [11] it was 112%; in assay [12], 108%. Also, the growth in [13] is 99.2%; in [14], 114%; in assay [15] it was 111%; in assay [16], 122%; in [17], 104%; in assay [18], 98.4%. The growth in assay [19] was 103%.

For the compound `COc1cc(C2c3cc4c(cc3C(O)C(CO)C2CO)OCO4)cc(OC)c1OC` (stereo not given), the growth in assay [1] is 43.2%; in [2], 40.4%; in assay [3] it was -0.279% (active); in assay [4], 40.7%; in assay [5], 4.74% (active); in assay [6], 65.4%. Moreover, the growth is 3.32% (active) in [7]; 47.4% in [8]; 39.1% in assay [9]; -3.75% (active) in assay [10]; 0.809% (active) in [11]; 11.3% in assay [12]. The growth is 41.2% in [13]; -6.08% (active) in assay [14]; 35.9% in assay [15]; -42.8% (active) in [16]; -16.4% (active) in [17]; 62% in [18]. Also, the growth in assay [19] is 22.5%.

`CCN(CC)CC(O)CNc1ccnc2cc(Cl)c(Cl)cc12` (stereo not given): the growth in [1] was 102%; in [2] it was 84.9%; in [3], 92.1%; in assay [4], 88.9%; in assay [5] it was 100%; in assay [6] it was 53.4%. In addition, the growth in assay [7] was 94.1%; in [8], 101%; in assay [9] it was 86.1%; in assay [10], 78.1%; in assay [11], 92.6%; in assay [12] it was 77.7%. Also, the growth is 60% in assay [13]; 81.5% in assay [14]; 83.2% in assay [15]; 97.9% in assay [16]; 95.5% in [17]; 101% in assay [18]. Besides, the growth in assay [19] is 106%.

Consider `O=C1c2cc(Cl)ccc2-c2c(O)cc(Cl)cc21`, for which the growth in assay [1] was 49.3%; in assay [2], 94%; in assay [3], 109%; in assay [4], 89.6%; in assay [5] it was 99.5%; in assay [6], 52.8%. Further, the growth in [7] is 76.2%; in assay [8], 105%; in assay [9], 103%; in assay [10] it was 92%; in assay [11] it was 98.8%; in assay [12], 57.2%. Also, the growth is 79.2% in [13]; 68.8% in [14]; 86.1% in [15]; 99.1% in [16]; 80.7% in assay [17]; 105% in assay [18]. In [19], the growth was 91.8%.

Regarding `C/C(=N\NC(N)=S)C(C)(C)O`, the growth in assay [1] was 93.6%; in assay [2], 89.2%; in [3] it was 104%; in assay [4], 104%; in assay [5], 104%; in assay [6] it was 88.1%. In addition, the growth in assay [7] is 109%; in [8], 83.4%; in assay [9], 96.3%; in [10], 119%; in assay [11], 93.2%; in [12], 37.1%. Besides, the growth in assay [13] was 77.8%; in assay [14], 96.2%; in assay [15], 95.9%; in assay [16], 79.5%; in assay [17], 102%; in [18], 32.6%. Further, the growth in assay [19] was 92%.

For the compound `COc1ccc(NC(=O)CCn2cnc3c(cc(-c4ccccc4)n3-c3ccccc3)c2=O)cc1`, the growth in [1] is 85.8%; in assay [2], 88.8%; in assay [3], 109%; in assay [4], 11.2%; in assay [5] it was 91.8%; in assay [6], 69.1%. In addition, the growth was 45.1% in [7]; 85.8% in [8]; 88.7% in [9]; 114% in [10]; 97.1% in [11]; 90.6% in [12]. The growth in assay [14] is 64.4%; in assay [15], 24.5%; in [16] it was 81.5%; in assay [17] it was 47.3%; in assay [18], 13%.

The values are drawn from PubChem BioAssay (NCI).
